The source made the active and inactive calls. Cut-off read from the data, not from the text of the source: active = inhibition above about 50%; inactive = the rest.

Sequence of Prolyl endopeptidase-like (Mus musculus) (Q8C167 whole entry, looked up): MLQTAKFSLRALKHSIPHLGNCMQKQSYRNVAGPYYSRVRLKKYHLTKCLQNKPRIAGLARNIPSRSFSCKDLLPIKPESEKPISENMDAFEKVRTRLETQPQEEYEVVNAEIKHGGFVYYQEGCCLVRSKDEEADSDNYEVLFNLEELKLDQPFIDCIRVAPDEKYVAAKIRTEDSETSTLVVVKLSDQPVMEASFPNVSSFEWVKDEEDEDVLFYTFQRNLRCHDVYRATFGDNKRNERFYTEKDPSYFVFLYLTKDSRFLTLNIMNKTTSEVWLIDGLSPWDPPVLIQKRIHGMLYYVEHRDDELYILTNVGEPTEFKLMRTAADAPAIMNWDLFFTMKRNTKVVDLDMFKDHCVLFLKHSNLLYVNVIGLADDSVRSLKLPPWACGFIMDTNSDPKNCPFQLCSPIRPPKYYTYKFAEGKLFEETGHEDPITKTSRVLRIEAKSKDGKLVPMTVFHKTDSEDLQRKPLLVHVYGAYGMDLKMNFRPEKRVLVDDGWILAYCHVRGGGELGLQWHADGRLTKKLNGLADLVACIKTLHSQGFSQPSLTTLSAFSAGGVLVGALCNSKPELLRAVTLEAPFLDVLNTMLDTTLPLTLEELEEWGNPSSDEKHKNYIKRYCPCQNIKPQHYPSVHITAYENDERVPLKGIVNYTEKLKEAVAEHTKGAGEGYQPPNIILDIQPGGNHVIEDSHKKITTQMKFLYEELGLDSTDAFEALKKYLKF

This test has as its target Prolyl endopeptidase-like (Mus musculus) (UniProt Q8C167). The experiment in a line: mouse PREPL enzyme inhibition by screening hits – biochemical, gel-based competitive ABPP, fluorescence, HTS hits, PREPL inhibitor project (AID 624481). The following applies: purified mouse PREPL, at 20 µM, active compounds read high.
The inhibition is the drop in the measured response relative to a control, in per cent. For the molecule `Cc1c(C#N)c(N=CN(C)C)c(C(=O)c2ccc(Br)cc2)n1-c1ccc(Cl)cc1`, the inhibition is -59% (inactive).

With `O=c1cc(-c2ccc(O)c(O)c2)oc2cc(O[C@@H]3O[C@H](CO)[C@@H](O)[C@H](O)[C@H]3O)cc(O)c12`, the inhibition is -12% (inactive).

As to `Cc1ccc(-c2csc(=Nc3cccnc3)n2CCCN2CCCC2=O)cc1C`, the inhibition is -149% (inactive).

Turning to `COc1cc(-c2nnc3sc(Cc4ccc(Cl)cc4)nn23)cc(OC)c1OC`, the inhibition is 14% (inactive).

Turning to `O=c1[nH]c2ccc(NCc3ccccc3OCc3ccc(Cl)cc3)cc2[nH]1`, the inhibition was -43% (inactive).

As to `Oc1c(CN2CCCC2)cc(COCc2ccccc2)c2cccnc12`, the inhibition was -64% (inactive).

Turning to `CC(C)NCC(O)Cn1c2c(c3ccccc31)CCc1c-2cnn1-c1ccccc1` (stereo not drawn), the inhibition was -123% (inactive).

On to `CCN1CCN(c2ccc(NC(=O)COc3ccc(Cl)cc3C)cc2)CC1`, for which the inhibition is -7% (inactive).

Regarding `CC[C@@H](C)[C@@H]1CN([C@@H](CN2CCC[C@H]2CN2C(N)=NC[C@H]2C(C)C)C(C)C)C(=N)N1CCc1ccc(Cl)c(Cl)c1`, the inhibition was -64% (inactive).

As for `CN(C)c1ccc(C(CNC(=O)c2ccccc2F)c2c[nH]c3ccccc23)cc1` (stereo not drawn), the inhibition was -10% (inactive).

On to `C[C@H]1CN([C@@H](C)CO)C(=O)c2cccc(NS(=O)(=O)c3ccc(Cl)cc3)c2O[C@@H]1CN(C)CC1CCCCC1`, for which the inhibition is -24% (inactive).

Turning to `O=C(Cc1ccc(Cl)cc1)Nc1ccc(N2CCN(C(=O)c3ccco3)CC2)cc1`, the inhibition is -61% (inactive).

As to `C#CCOCCOCCOCCNc1nc(N2CCN(C(=O)[C@H](Cc3ccc(O)cc3)n3cc([C@@H](N)CC(C)C)nn3)CC2)nc(N2CCN(C(=O)[C@H](Cc3cc4ccccc4[nH]3)n3cc([C@@H](N)CC(C)C)nn3)CC2)n1`, the inhibition is -77% (inactive).

(Values after PubChem BioAssay AID624481 (The Scripps Research Institute Molecular Screening Center, 2012).)
